In PubChem BioAssay (NCI) one finds growth data, which are given here for eight compounds.

The panel holds about 83,000 compounds, 20% with a hit somewhere; the sample as a whole holds those more often.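 Treatment: one concentration, 48 hours, 96-well format. Scoring: percent growth, with anything below 10 considered active.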 Unmarked numbers belong to inactive results. Calls of active or inactive are those of the source.

Experiment in all cases: NCI-60 one-dose screen, 48 h (100 = growth as untreated, 0 = no growth, -100 = all killed)
What all share (conditions): 10 µM unless noted

The test system of assay [1] is NCI-H23 lung.
The subject of assay [2] is NCI-H226 lung.
In assay [3] the test system is NCI-H322M lung.
Assay [4] deals with HOP-62 NSCLC.
Assay [5] concerns NCI-H460 lung.
Assay [6] deals with HOP-92 NSCLC.
In assay [7] the test system is A549/ATCC NSCLC.
For assay [8], the system named is 786-0 renal.
The test system of assay [9] is COLO 205 colon.
The subject of assay [10] is DU-145 prostate.
The subject of assay [11] is K-562 leukemia.
Assay [12] deals with MALME-3M melanoma.
Assay [13] concerns MDA-MB-231 breast.
The test system of assay [14] is RXF 393 renal.
The subject of assay [15] is SF-268 CNS.
Assay [16] concerns SF-295 CNS.
In assay [17] the test system is SF-539 CNS.
In assay [18] the test system is UACC-257 melanoma.
Assay [19] deals with M14 melanoma.
In assay [20] the test system is NCI-H522 lung.

Turning to `Cc1c(Cl)cccc1C(=O)Nc1nc2c(s1)CN(C(=O)Nc1cccc(C(F)(F)F)c1)CC2`, the growth in assay [1] is 21.5%; in [2] it was 39.3%; in assay [3], 46.6%; in assay [4], 37.2%; in assay [5] it was 7.19% (active); in assay [6] it was 38.3%. Further, the growth was 22.5% in [7]; 29.1% in assay [8]; 7.09% (active) in [9]; 16.8% in [10]; 11.2% in [11]; 44.5% in assay [12]. Further, the growth in assay [13] was 32.3%; in assay [14] it was -7.27% (active); in [15] it was 35.2%; in assay [16], 26%; in assay [17], -26.9% (active); in assay [18], 55.7%. Moreover, in [19], the growth is 18.2%.

Regarding `C#CC#CC#CC#CC#CC#CC#CC#CC[C@H]1OC[C@@H](COC(=O)O[C@@H](C(=O)O[C@H]2C[C@@]3(O)[C@@H](OC(=O)c4ccccc4)[C@@H]4[C@]5(OC(C)=O)CO[C@@H]5C[C@H](O)[C@@]4(C)C(=O)[C@H](OC(C)=O)C(=C2C)C3(C)C)[C@@H](NC(=O)c2ccccc2)c2ccccc2)O1`, the growth was 48% in assay [1]; 56.2% in [2]; 54.6% in assay [3]; 74.4% in [4]; 19.2% in [5]; 79.3% in [6]. In addition, the growth in assay [20] is 71.4%; in assay [8] it was 83.3%; in assay [9] it was 29.4%; in assay [10], 41.1%; in assay [11], 22.7%; in assay [12] it was 62.5%. The growth in [13] is 66%; in assay [14], 50.7%; in assay [15], 65.9%; in assay [16], 43.5%; in assay [17], 54.1%; in assay [18], 64.6%. In addition, the growth in [19] was 25.3%.

On to `CCN(CC)CCCNCc1cc(-c2ccccc2)nc2cc(Cl)ccc12`, for which the growth is 68.6% in assay [1]; 140% in [2]; 75.5% in assay [3]; 78.1% in [4]; 43.3% in [5]; -20.9% (active) in assay [6]. The growth in assay [20] is 44.2%; in assay [8], -27.6% (active); in assay [9], 51.2%; in assay [10], 78.3%; in [11], -17.3% (active); in assay [12], -66.4% (active). For the same compound, the growth in assay [13] is 22.1%; in assay [14] it was 77.2%; in assay [15] it was 38.2%; in [16], 79.9%; in assay [17], 40.4%; in assay [18], -76.8% (active). Besides, in assay [19], the growth was -95.3% (active).

For the compound `Cc1ccc(S(=O)(=O)n2cc(C3C(Cl)C(=O)N3c3ccc(N4CCOCC4=O)cc3)c3ccccc32)cc1` (configuration not stated), the growth is 52.5% in assay [1]; 72.3% in assay [2]; 86.7% in [3]; 67.6% in assay [4]; 97.2% in assay [5]; 49.8% in assay [6]. For the same compound, the growth in assay [20] is 63.7%; in assay [8] it was 86%; in [9], 108%; in assay [10], 63.6%; in assay [11], 22.5%; in [12], 56.4%. The growth in assay [13] is 16.5%; in assay [14], 65.5%; in [15] it was 57.9%; in [16], 82.5%; in assay [17], 28.1%; in assay [18], 74.3%. Further, the growth in assay [19] is 25.7%.

On to `C=NNc1ccccc1`, for which the growth in assay [1] is 86.5%; in assay [2] it was 87.5%; in assay [3] it was 85.7%; in [4], 101%; in assay [5], 102%; in [6], 78.1%. The growth was 84.3% in assay [7]; 103% in [8]; 100% in assay [9]; 100% in assay [10]; 75.8% in assay [11]; 126% in assay [12]. For the same compound, the growth in assay [13] is 66.8%; in [14] it was 105%; in assay [15] it was 92.3%; in assay [16] it was 100%; in assay [17], 101%; in assay [18], 98.3%. For the same compound, the growth in assay [19] was 95.3%.

`C=C1C(=O)O[C@H]2[C@H]1CC/C(COC(=O)NCc1ccc(Cn3c(=O)sn(-c4ccc(OC)cc4)c3=O)cc1)=C\CC[C@@]1(C)O[C@@H]21`: the growth was 88.2% in [1]; 94.8% in assay [2]; 97.7% in [3]; 98.9% in assay [4]; 95.2% in assay [5]; -1.01% (active) in [6]. Also, the growth is -65.4% (active) in assay [20]; 50.9% in [8]; -51.2% (active) in assay [9]; 27% in assay [10]; -3.73% (active) in assay [11]; -3.77% (active) in assay [12]. For the same compound, the growth in assay [13] was 47.7%; in [14], 42.3%; in assay [15] it was 86.5%; in assay [16], 97.7%; in assay [17], 82.1%; in assay [18], 65.3%. For the same compound, the growth in [19] is 25.7%.

Regarding `Cn1cc(-c2ccc3cc(-c4ccc(CC(=O)Nc5cc(C(C)(C)C)on5)cc4)cnc3c2)cn1`, the growth was 46.1% in assay [1]; 43% in assay [2]; 16.5% in [3]; 44.4% in assay [4]; -3.39% (active) in [5]; 50.9% in assay [6]. Besides, the growth in assay [20] is 17.2%; in assay [8] it was -92.6% (active); in [9], 35.3%; in assay [10] it was 22.1%; in [11] it was 5.03% (active); in [12], -15.8% (active). In addition, the growth is 11.4% in assay [13]; -0.246% (active) in assay [14]; 15.7% in assay [15]; 29.7% in [16]; 20.4% in [17]; 5.83% (active) in assay [18]. The growth in assay [19] was 0.0609% (active).

Regarding `O=c1[nH]c(-c2ccc(Cl)cc2)cn1-c1ccc(-n2cc(-c3ccc(Cl)cc3)[nH]c2=O)cc1`, the growth was 95.9% in assay [1]; 91.1% in assay [2]; 115% in [3]; 99.8% in assay [4]; 115% in assay [5]; 99.1% in [6]. In addition, the growth in assay [20] is 112%; in assay [8], 96.4%; in assay [9], 111%; in assay [10], 108%; in assay [11] it was 113%; in assay [12], 97.9%. Further, the growth was 94.7% in assay [13]; 113% in assay [14]; 109% in assay [15]; 101% in assay [16]; 104% in assay [17]; 101% in [18]. For the same compound, the growth in assay [19] was 99.2%.
